From PubChem BioAssay AID1259343 (VanderVen Lab, College of Veterinary Medicine, Cornell …, 2017)
Among all 6,200 compounds or so, about 2,900 (47%) were called active. The set was probably picked from earlier hits. Some of the results follow. Values without a mark were called inactive. Cut-off read from the data, not from the text of the source: active = inhibition above about 50%; inactive = the rest.

Assay: Mycobacterium tuberculosis growth inhibition, primary screen (AID 1259343)
Settings: inhibition: at 10 µM, hits give high values; outcome: 10 uM

| Structure (SMILES) | inhibition |
| --- | --- |
| COC(=O)c1ccc(C(=O)NNc2nc3c(C)cccc3s2)cc1 | 99.7% (active) |
| O=C1CSC(=NN=C2NC(=O)C(CC(=O)Nc3ccc(Br)cc3)S2)N1 (stereo not given) | 18.9% |
| O=[N+]([O-])c1ccc(C(O)CNC(=S)NCc2ccc3c(c2)OCO3)cc1 (stereo not given) | 89.8% (active) |
| Cc1cc(C(=O)NCCc2ccccc2)n2nc(-c3ccccc3)cc2n1 | 81.8% (active) |
| CN(Cc1ccc(Cl)c(Cl)c1)C(=O)c1csc(-c2cccs2)n1 | 56.2% (active) |
| NC(=S)N=Nc1ccc(NN=C(N)N)cc1 | 101% (active) |
| CCc1ccc(N2C(=O)C3N=NN(Cc4ccc(C)cc4)C3C2=O)cc1 (stereo not given) | 60.1% (active) |
| Cc1ccc(-n2[nH]c(C)c(N=Nc3cccc(-c4cccc(C(=O)O)c4)c3O)c2=O)cc1C | 83.7% (active) |
| Cc1nn(-c2ccccc2)c(N)c1N=Nc1cccc(Cl)c1 | 56% (active) |
| CN(CCO)CC(O)Cn1c2ccc(Br)cc2c2cc(Br)ccc21 (stereo not given) | 69.2% (active) |
| O=C(CSc1nnc(C23CC4CC(CC(C4)C2)C3)o1)N1CCCC1 | 45.1% |
| CCC(C)C(=O)Nc1nc(-c2ccc(OC)c(F)c2)cs1 (stereo not given) | 0.73% |
| Cc1cccc(C)c1OC1CN(C(=O)C(=O)c2ccco2)C1 | 45.6% |
| N#CC1(C(=O)Nc2nc(-c3ccc(Cl)s3)cs2)CCCC1 | 89.1% (active) |
| Cc1ccc(CSc2nc(CC(=O)NC3CCCCC3)cs2)cc1 | 81.7% (active) |
| Clc1ccc(-c2nc(-c3ccccn3)no2)cc1 | 79.7% (active) |
| CC(NC(=O)c1c(O)nc2sccn2c1=O)c1ccccc1 (stereo not given) | 90.9% (active) |
| CCN(CCNC(=O)NCC1CCCC1)C(=O)OC(C)(C)C | 47.4% |
| COc1cccc(OCCCOc2cccc(Cl)c2Cl)c1 | 61.9% (active) |
| COc1ccc(-n2nnnc2SCCOc2ccc(Br)cc2)cc1 | inactive |

| Structure (SMILES) | inhibition |
| --- | --- |
| CCn1c(=S)[nH]c2scc(-c3cccs3)c2c1=O | 98.8% (active) |
| CC(=O)c1ccc(OCc2cc(C(=O)N(C)Cc3ccon3)no2)cc1 | 80.4% (active) |
| Cc1cccc(NC(C)c2nnc(-c3cccs3)o2)c1C (stereo not given) | 61.2% (active) |
| COC(=O)Nc1ccc(OCc2nc(C)c(C)s2)cc1 | 2.64% |
| COc1cccc(OCc2n[nH]c(=S)o2)c1 | 79.7% (active) |
| C=CCN=c1scc(-c2ccco2)n1N=Cc1cc(OC)ccc1O | 16% |
| COc1ccc(/C=N\NC(=O)c2ccncc2)c(C(=O)O)c1OC | 42.2% |
| Cc1cc(C)c2sc(NCC(C)C)nc2c1 | 13.6% |
| O=C(NCC1COc2ccccc2O1)C1Cc2cc(Cl)ccc2O1 (stereo not given) | 67% (active) |
| CCNC(=O)CSc1nnc(-c2ccccc2)o1 | 92.3% (active) |
| COc1cc(C=c2sc(=CC(=O)c3ccco3)[nH]c2=O)cc(Br)c1O | 91.2% (active) |
| COc1cccc(Cc2nsc(Oc3ccc(CC(=O)O)cc3)n2)c1 | 88.3% (active) |
| Cc1ccc(NC(=O)CSc2nc(CC(=O)NCCC3=CCCCC3)cs2)cc1 | 81.6% (active) |
| CCN(CCn1cccn1)Cc1nc(-c2ccc3c(c2)OCO3)no1 | 90.5% (active) |
| O=c1ccc2ccc(OS(=O)(=O)c3cccs3)cc2o1 | 90.5% (active) |
| Cc1cc(C(=O)Nc2ccn(-c3ccccc3)n2)c(C)o1 | 59.6% (active) |
| S=c1[nH]nc(-c2cc(-c3cccs3)nc3ccccc23)o1 | inactive |
| COc1ccc([C@H]2Oc3cc(OC)cc(OC)c3C[C@H]2O)cc1 | 70.8% (active) |
| Cc1cc(C)cc(-c2nn(CN3CCOCC3(C)C)c(=S)o2)c1 | -38.7% |
| Oc1ccc(C=Nc2ccc3oc4ccccc4c3c2)c(O)c1O | 95% (active) |

| Structure (SMILES) | inhibition |
| --- | --- |
| CC1CCN(S(=O)(=O)NCCc2ccccc2F)CC1 | 82.6% (active) |
| CCc1c(C)nc(-n2nc(C)cc2NC(=O)c2ccc(F)c(F)c2)[nH]c1=O | 99.7% (active) |
| COc1ccc(-c2nnc(SCC(=O)NC(C)(C)C)o2)cc1 | 38.2% |
| COc1ccc(NCc2ccc(OC)c(Br)c2)cn1 | -17.8% |
| CC1(C)C2CCC1(C)C(NC(=O)COc1ccccc1Cl)C2 (stereo not given) | 91.4% (active) |
| c1csc(-c2noc(CN3CCc4sccc4C3)n2)c1 | 46.9% |
| O=C(O)c1ccc(CN2CCc3cc(-n4cccn4)cnc32)cc1 | 26.6% |
| O=C1N=c2ccc(Br)cc2=C1c1sc(NS(=O)(=O)Cc2ccccc2)nc1O | 16.2% |
| C(=NC1=NN(c2ccccc2)CC1)c1ccccc1 | 54% (active) |
| COc1ccc(CC(=O)Nc2cc(-c3cccs3)nn2-c2nc(C)cc(=O)[nH]2)cc1 | 99.4% (active) |
| CCCOCCn1cc(C2CC=CCC2)nn1 (stereo not given) | 75.7% (active) |
| Oc1cccc2ccc(C=Cc3cccc(Br)c3)nc12 | 90.5% (active) |
| Cc1ccn(C(=O)Cc2csc(-c3ccccn3)n2)c(=NC2CCCCC2)c1 | -7.81% |
| CCOc1ccc2nc(CN3CCN(CC=C(C)C)C(CCO)C3)ccc2c1 (stereo not given) | inactive |
| CCCc1cc(=O)oc2cc(OC(C)C)c(Cl)cc12 | 23.5% |
| S=C(Nc1ccc(-n2cnnn2)cc1)NC1CC2CCC1C2 (stereo not given) | 103% (active) |
| COc1cccc(-n2cc(CN(C)Cc3cc4ccccc4[nH]3)cn2)c1 | 41.5% |
| COc1ccc(C(=O)C2CCCN(Cc3nc(-c4ccc(F)cc4)cs3)C2)c(OC)c1 (stereo not given) | 31.3% |
| Cc1cc(C)cc(NC(=O)CSc2nccn(-c3ccc(F)cc3)c2=O)c1 | 48.7% |
| Cc1nn(C)c(C)c1C(=O)NNc1cccc(Cl)c1 | -9.93% |
